# Laboratory results taken from PubChem BioAssay (NCI).
# Several values for one entry are separate records, joined by “and”; a condition that tells them apart may be missing. Identical values can stand only once. Compounds without any hit were thinned out: in the full panel of roughly 79,000, 15% have a hit. A number with no mark means an inactive call. Activity calls are given as the source filed them. Rule as the data show it: active = growth inhibition above about 70%; inactive = the rest.
# Columns and labels:
# [1] = NCI Yeast Anticancer Drug Screen. Data for the mec2-1 strain (AID 157); conditions: S. cerevisiae mec2-1 strain, hits give high values
# Outline: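 Compounds were applied to mec2-1 yeast cells. Their growth was then compared with that of vehicle-treated cultures to give growth inhibition.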
# [2] = NCI Yeast Anticancer Drug Screen. Data for the sgs1 mgt1 strain (AID 161);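 also: 0% = growth of cultures given vehicle only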; conditions: S. cerevisiae sgs1 mgt1 strain, hits give high values
# Outline: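 Percent growth inhibition was derived by comparing compound-exposed mutant yeast with vehicle-exposed cultures. The strain carries alterations in DNA damage repair.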
# [3] = NCI Yeast Anticancer Drug Screen. Data for the cln2 rad14 strain (AID 165);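 also: 0% = growth equal to vehicle treated cultures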; conditions: S. cerevisiae cln2 rad14 strain, hits give high values
# Outline: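 Strain: cln2 rad14 yeast, altered in cell cycle control and DNA damage repair. Read-out: growth inhibition vs vehicle.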
# [4] = NCI Yeast Anticancer Drug Screen. Data for the bub3 strain (AID 167); conditions: S. cerevisiae bub3 mutant strain, hits give high values
# Outline: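 Part of a panel of yeast mutants defective in DNA damage repair or cell cycle regulation. Each strain is grown with compound, and inhibition is calculated relative to solvent-treated cultures.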
# [5] = NCI Yeast Anticancer Drug Screen. Data for the mlh1 rad18 strain (AID 175); conditions: S. cerevisiae mlh1 rad18 strain growth inhibition, hits give high values
# Outline: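 A repair-deficient yeast strain is exposed to test compound, and growth is scored relative to vehicle-treated controls.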
# [6] = NCI Yeast Anticancer Drug Screen. Data for the rad50 strain (AID 155);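 also: 0% = growth of vehicle-only cultures of the same strain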; conditions: S. cerevisiae rad50 strain growth inhibition; at 50.0 µM; hits give high values
# Outline: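 Cells are treated with compound, grown, and their growth is then scored against vehicle-only cultures of the same repair-deficient yeast strain.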
# [7] = at 5.0 µM (retest, dose inferred, filed as 0.5)
# [8] = at 50.0 µM (retest, dose inferred, filed as 5.0)
SMILES,"growth inhibition [1, 7]","growth inhibition [1, 8]",growth inhibition ([1]; at 50.0 µM),"growth inhibition [2, 7]","growth inhibition [2, 8]",growth inhibition ([2]; at 50.0 µM),"growth inhibition [3, 7]","growth inhibition [3, 8]",growth inhibition ([3]; at 50.0 µM),"growth inhibition [4, 7]","growth inhibition [4, 8]",growth inhibition ([4]; at 50.0 µM),"growth inhibition [5, 7]","growth inhibition [5, 8]",growth inhibition ([5]; at 50.0 µM),growth inhibition [6]
Cc1cc(C)c([I+]c2c(C)cc(C)cc2C)c(C)c1,20%,97% (active),73.4% (active),9%,95% (active),60.6%,16%,97% (active),56.6%,52%,98% (active),60%,16%,72% (active),71% (active),–
O=CNc1ccc(C(F)(F)F)cc1,–,–,-6.85% and -3.6%,–,–,–,–,–,-10.9% and 14.7%,–,–,-8.8% and 25.4%,–,–,5.3% and 10.9%,-16.9% and 16.4%
CC(=O)OC1COC(N2CCc3ccccc32)C(OC(C)=O)C1OC(C)=O (stereo unspecified),–,–,-2.95% and -28%,–,–,-33% and -34.4%,–,–,-6.75% and -2.5%,–,–,-27.7% and -17.9%,–,–,-25.2% and -33.2%,–
Cc1ccccc1N=C(N)Nc1ccccc1C (tested in a mixture with another compound),–,–,–,-1%,5%,30.6%,-2%,-16%,-62.5%,3%,11%,11.5%,-2%,13%,28.6%,–
CCC(C)(CC)c1ccc(O)cc1,-1%,45%,–,-3%,77% (active),–,-2%,23%,–,0%,44%,–,33%,76% (active),–,–
OC1CCN2Cc3ccccc3N=C12 (stereo unspecified),–,–,-0.3% and 21.7%,–,–,17.4% and -5.9%,–,–,–,–,–,-3.05% and 13.4%,–,–,-2% and -16.8%,3.1% and 22.2%
O=Cc1ccc(-c2ccc(-c3ccc(CO)s3)o2)s1,11%,45%,4.65%,5%,77% (active),44.5%,3%,33%,-8.55%,21%,53%,16.5%,20%,84% (active),65.3%,–
CCN1CCCC(Nc2cc(C)nc(/N=C(/N)Nc3ccc(Cl)c(Cl)c3)n2)C1 (stereo unspecified),–,–,–,48%,97% (active),86.7% (active),55%,86% (active),82.7% (active),29%,96% (active),83.6% (active),–,–,–,–
